PriA SSB inh – blocks PriA binding to SSB C-terminal tail; AlphaScreen SSBct-PriA binding, biotinylated peptide; inhibition, % at 33 µM; 430,000 tested, 0.6% active; AID 1272365; in the data active = inhibition mostly above about 37%, no sharp cut-off; inactive = mostly below about 20%;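 note: plate controls were negative control peptide for no effect and reference peptide for full effect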
Anthrax LF inh2 – anthrax lethal factor protease inhibition; P15917; multiplex microsphere protease cleavage assay, LF; inhibition, % at 10 µM; 360,000 tested, 0.12% active; note: plate controls were buffer without enzyme for full effect and enzyme alone for no effect
Autofluor counter – counter-screen for toxin protease inhibitors: compound fluorescence | compound autofluorescence counterscreen, microsphere flow cytometry; active compounds read high | fluorescence intensity (test concentration not listed) | 360,000 tested, 3.1% active | AID 624483; in the data active = fluorescence intensity above about 16000; inconclusive = no clear call, values can overlap the other calls
BoNT-A LC inh2 – blocks Botulinum neurotoxin A light chain protease; inhibition, % at 10 µM; 360,000 tested, 0.17% active; multiplex microsphere protease substrate cleavage, flow cytometry; note: plate controls were buffer without enzyme for full effect and enzyme alone for no effect
BoNT-F LC inh – inhibitors of Botulinum neurotoxin F light chain protease; Multiplex microsphere protease cleavage assay, flow cytometry; inhibition, % at 10 µM; 360,000 tested, 0.22% active; AID 588497; in the data active = inhibition above about 35%, passing the limit was not always enough; inconclusive = no clear call, values can overlap the other calls; note: plate controls were buffer without enzyme for full effect and enzyme alone for no effect
An asterisk follows results filed as active; u = inconclusive; x = not tested or not shown. This is a sample that favours compounds with a hit; in the whole collection about 3.1% have one here. Cut-off read from the data, not from the text of the source, unless noted: active = inhibition above about 30%; inconclusive = no clear call, values can overlap the other calls; inactive = below that.

SMILES	PriA SSB inh	Anthrax LF inh2	Autofluor counter	BoNT-A LC inh2	BoNT-F LC inh
COC(=O)c1sccc1S(=O)(=O)Nc1cnc2ccnn2c1	1	x	x	x	x
[O-][n+]1cccc2c(Br)cc(Br)c(O)c21	69*	0	3418	-2	-15
O=C(Nc1cnc(N2CCCC2)nc1)c1ccc(F)cc1F	-8	x	x	x	x
Cc1nnc(C2CCN(Cc3cccc(C(F)(F)F)c3)CC2)s1	-8	x	x	x	x
CCOc1ccc(C2C(C#N)=C(N)Oc3cc(C)n(Cc4ccco4)c(=O)c32)cc1OCC (configuration not stated)	-7	x	x	x	x
O=C1CCc2cc(S(=O)(=O)N3CCN(c4cccc(Cl)c4)CC3)ccc2N1	-8	3	17938*	11	10
COCCN1C(=O)/C(=C/c2ccc(N3CCCC3)cc2C)SC1=S	-3	58*	18023*	100*	28
Cc1cc(C(=O)Nc2nnc(-c3ccco3)o2)nn1C	-10	x	x	x	x
COC(=O)c1cc(OC)c(OC)cc1NC(=O)Nc1ccccc1OC	-14	-2	23051*	1	-1
CCS(=O)(=O)Nc1cccc(C2=NN(S(C)(=O)=O)C(c3ccccc3)C2)c1 (configuration not stated)	-2	0	7796	-1	8
CCCc1cc(C(=O)Cc2ccc(C(=O)OCC)o2)c(O)cc1O	2	-1	4467	1	3
CCN(CC)C(=O)CSc1nnc(-c2ccc(S(=O)(=O)N3CCCC3)cc2)o1	0	-1	22144*	u	-1
COc1cccc(C(=O)Nc2cc([N+](=O)[O-])ccc2N2CCN(C)CC2)c1	1	-3	24311*	-4	-9
Cn1cc(C(=O)N2CCN(c3ccc(-c4noc(C5CC5)n4)cn3)CC2)nn1	-3	x	x	x	x
CCOc1ccc(C(C)C)cc1S(=O)(=O)N1CCN(c2ccc3nnc(C)n3n2)CC1	-3	x	x	x	x
O=C(CSc1ncccn1)n1c2c(c3ccccc31)CCCC2	1	-9	18875*	-8	-67
CCCCN1C(=O)Cc2c1nc(N)c1c(N)nc(N(CCC)CCC)c(C#N)c21	39*	3	3338	2	-13
CCOc1ccccc1-c1noc(Cn2c(=O)n(CC(C)C)c(=O)c3ccccc32)n1	-4	x	x	x	x
Cc1cc(C)nc(Nc2n[nH]c(COc3ccc4ccccc4c3)n2)n1	-13	-1	22079*	1	-1
COc1ccccc1OCC(=O)N(Cc1ccc(Cl)cc1)C1CCS(=O)(=O)C1 (configuration not stated)	-6	x	x	x	x
CCOC(=O)c1c(NC(=O)CN2CCOCC2)sc(C(=O)NC)c1C	-8	0	22110*	-1	-3
CCN(CCCNC(=O)CC(C(=O)N1CCc2ccccc21)n1ccnc1)c1ccccc1 (configuration not stated)	36	-12	18267*	6	5
CN(Cc1ccccc1)C(=O)c1ccccc1NC(=O)c1ccccc1	-23	0	22709*	3	2
CSc1ccc(C2N(Cc3ccccc3)CCN2Cc2ccccc2)cc1	-9	x	x	x	x
COc1ccc(CCn2c(SCC(=O)Nc3cc(C)on3)nc3ccsc3c2=O)cc1OC	-22	-11	19488*	3	5
SMILES	PriA SSB inh	Anthrax LF inh2	Autofluor counter	BoNT-A LC inh2	BoNT-F LC inh
O=S(=O)(Cc1ccc(Cl)cc1)c1ccc(N2CCN(c3ccc(F)cc3)CC2)nn1	-6	x	x	x	x
O=S(=O)(c1ccc(Cl)s1)N1Cc2cnc(N3CCOCC3)nc2C1	-6	x	x	x	x
COC(=O)c1scc(C)c1N/N=C(\C)c1ccc(F)cc1	x	-10	23635*	u	-11
N#Cc1nc(-c2ccccc2Cl)oc1N1CCCCCC1	94*	x	x	x	x
CCN(CC)CCN(C(=O)c1cc2ccccc2cc1OC)c1nc2ccc(OC)cc2s1	45*	-2	5611	-2	-8
CCOC(=O)C1CCN(c2c([N+](=O)[O-])c(C(Cl)Cl)nn2-c2ccccc2)CC1	14	-8	5755	0	-5
Cc1cccc2cc(-c3ccccc3)c(-c3ccccc3)c[n+]12	-1	8	5605	38*	-46
CCNC(=S)NNC(=O)c1cc(C2CC2)nc2ccccc12	-24	0	22689*	-2	2
Cc1cc(C(F)(F)F)nc(CCNC(=O)Nc2ccc3c(c2)OCO3)n1	44*	x	x	x	x
COC(=O)c1ccc(C)c(-n2c(N)c(C(=O)Nc3ccccc3C)sc2=S)c1	39*	x	x	x	x
COC(=O)CS[C@H]1CCN(C(=O)CSCc2ccccc2)C1	2	x	x	x	x
COc1ccc(SCC(=O)Nc2ccc(-c3nc4ccccc4o3)cc2)cc1	-2	x	x	x	x
CN(C)S(=O)(=O)N1CCc2ccccc21	-9	-4	4560	1	-10
COc1cccc(CNc2ccc(N3CCC(C)CC3)cc2)c1OC	58	-4	19533*	3	-5
COc1ccc(CONS(=O)(=O)c2ccc(NC(C)=O)cc2)cc1Cl	-20	-6	20406*	1	-1
O=C(Cn1ccn(-c2ccc3c(c2)OCO3)c(=O)c1=O)c1ccc(F)cc1	2	x	x	x	x
C=CCn1c(SCC(=O)Nc2ccc3c(c2)OCO3)nnc1-c1ccccc1	0	-1	3769	-1	2
CCC(NC(=O)OC(C)(C)C)C(=O)Oc1ccc2c3c(c(=O)oc2c1)CCC3 (configuration not stated)	-9	-5	17288*	-1	-4
CC1(C)COC2(OC1)C(=O)Nc1ccccc12	-13	-1	4445	0	1
Cc1noc(C)c1CSc1nnc2ccccn12	4	-8	19015*	3	1
COc1ccc(-c2cc(-c3c(O)c(OC)c4occc4c3OC)[nH]n2)cc1	29	-7	21696*	u	-5
CC(=NN1CCN(C)CC1)c1c(O)[nH]c(=O)[nH]c1=O	2	x	x	x	x
CCNC(=O)C1CCCc2sc(NC(=O)c3ccccc3)nc21 (configuration not stated)	-12	x	x	x	x
Cc1cccc(C(=O)Nc2nnc(-c3ccc(Br)cc3)o2)c1	-4	x	x	x	x
CC(=O)OCCN(C)c1cc(SC(C)C)c2nonc2c1[N+](=O)[O-]	1	-3	3313	0	3
SMILES	PriA SSB inh	Anthrax LF inh2	Autofluor counter	BoNT-A LC inh2	BoNT-F LC inh
CC(=O)Cc1nsc(NC(=O)c2ccc3c(c2)OCCO3)n1	-11	x	x	x	x
COc1ccc(CCN2C(=O)CC(Sc3ncccc3C(=O)O)C2=O)cc1OC (configuration not stated)	-1	2	23415*	0	1
CC1(C)Cc2nc3sc4c(=O)n(CC(=O)NCc5ccco5)cnc4c3cc2CO1	18	-4	19965*	u	12
COC(=O)NC1(C(=O)Nc2nc(-c3ccccn3)cs2)CCCC1	95*	x	x	x	x
CSc1nc2c(c(-c3ccccc3)c1C#N)CCC2	-75	1	21295*	u	3
CC(=O)Nc1ccc(S(=O)(=O)Nc2nnc(C(C)C)s2)cc1	-28	-2	16628*	0	-3
O=C(Nc1nc(-c2ccccc2)cs1)C1CCCCN1S(=O)(=O)c1ccccc1 (configuration not stated)	4	-8	u	1	-7
O=S1(=O)CC/C(=N\O)c2ccccc21	x	0	23882*	u	-6
Cc1ccccc1-c1cc(C(=O)Nc2sc(C(=O)OC(C)C)c(C)c2C#N)c2ccccc2n1	-1	-4	16235*	2	1

Compound activity (PubChem)
